Data: the supplement of paper PMC6555819

Key:
Assay in all cases: PBM binding z-score (relative to random genomic background probes); higher = stronger binding; sequences stand for … in GC…GCGATTGACAGCGTAGAATGAAGG
[1] = tested on: FXR:RXRa (NR concentration 270 nM, RXRa partner concentration 90 nM)
Summary of the method: (§1)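 Ligand-free nuclear receptor dimers were bound for 1 h to custom Agilent 4×180K protein-binding microarrays. Detection used antibodies against each partner (one per run). Binding z-scores rest on regression-normalized fluorescence, with random background probes as the reference.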

[2] = tested on: LXRa:RXRa (NR concentration 270 nM, RXRa partner concentration 90 nM)
Summary of the method: as §1

[3] = tested on: LXRa homodimer (NR concentration 270 nM)
Summary of the method: as §1

[4] = tested on: LXRb:RXRa (NR concentration 270 nM, RXRa partner concentration 90 nM)
Summary of the method: as §1

[5] = tested on: LXRb homodimer (NR concentration 270 nM)
Summary of the method: as §1

[6] = tested on: PPARa:RXRa (NR concentration 270 nM, RXRa partner concentration 90 nM)
Summary of the method: as §1

[7] = tested on: PPARg:RXRa (NR concentration 180 nM, RXRa partner concentration 90 nM)
Summary of the method: as §1

[8] = tested on: PPARg:RXRa 270nM:90nM, anti-RXR (NR concentration 270 nM, RXRa partner concentration 90 nM)
Summary of the method: as §1

[9] = tested on: PPARg:RXRa 30nM:10nM, anti-RXR (NR concentration 30 nM, RXRa partner concentration 10 nM)
Summary of the method: as §1

[10] = tested on: PPARg:RXRa 90nM:30nM, anti-RXR (NR concentration 90 nM, RXRa partner concentration 30 nM)
Summary of the method: as §1

[11] = tested on: PPARg:RXRa DBDmut IVT, anti-RXR (DBD mutation: RXRa K156A/R161A, NR concentration 270 nM, RXRa partner concentration 90 nM)
Summary of the method: as §1

[12] = tested on: PPARg:RXRa IVT, anti-PPARg (NR concentration 270 nM, RXRa partner concentration 90 nM)
Summary of the method: as §1

[13] = tested on: PPARg DBDmut:RXRa IVT, anti-PPARg (DBD mutation: PPARg1 K132A/R137A, NR concentration 270 nM, RXRa partner concentration 90 nM)
Summary of the method: as §1

[14] = tested on: PPARg DBDmut IVT, anti-PPARg (DBD mutation: PPARg1 K132A/R137A, NR concentration 270 nM)
Summary of the method: as §1

[15] = tested on: PPARg homodimer (NR concentration 180 nM)
Summary of the method: as §1

[16] = tested on: PXR:RXRa (NR concentration 270 nM, RXRa partner concentration 90 nM)
Summary of the method: as §1

[17] = tested on: PXR homodimer (NR concentration 270 nM)
Summary of the method: as §1

[18] = tested on: RARa:RXR (NR concentration 270 nM, RXRa partner concentration 90 nM)
Summary of the method: as §1

[19] = tested on: RARa homodimer (NR concentration 270 nM)
Summary of the method: as §1

[20] = tested on: RARb:RXRa (NR concentration 270 nM, RXRa partner concentration 90 nM)
Summary of the method: as §1

Sequence	PBM binding z-score [1]	PBM binding z-score [2]	PBM binding z-score [3]	PBM binding z-score [4]	PBM binding z-score [5]	PBM binding z-score [6]	PBM binding z-score [7]	PBM binding z-score [8]	PBM binding z-score [9]	PBM binding z-score [10]	PBM binding z-score [11]	PBM binding z-score [12]	PBM binding z-score [13]	PBM binding z-score [14]	PBM binding z-score [15]	PBM binding z-score [16]	PBM binding z-score [17]	PBM binding z-score [18]	PBM binding z-score [19]	PBM binding z-score [20]
ATCTCTAGGTAAGACTCAGTTCAGAGAAGAACGC	0.455	0.578	0.401	-0.0123	0.78	-0.0205	0.366	0.339	0.28	0.268	1.92	1.16	1.58	0.9	1.02	0.856	1.56	0.299	0.962	0.134
TTGAGTAGGTTACCAATGGGGCATTCAGCTTTCT	0.0857	1.41	-0.22	1.21	-0.0643	1.36	1.23	1.9	1.01	1.5	4.77	4.38	0.923	0.772	0.846	0.242	-0.056	0.279	0.0397	1.19
TGTCGAAGTTCAAAGGTAACGTAAGTATCCACAC	4.25	4.02	1.18	3.18	0.108	4.72	4.47	5.23	2.95	4.34	-0.721	2.09	0.265	0.298	1.53	4.12	1.65	4.17	0.485	3.61
GTACCAAGGTGAATAGGTCGTTTATGAGTAGGCG	0.975	1.13	0.161	0.811	-0.198	2.44	1.62	1.79	0.597	1.5	1.82	2.43	0.986	0.34	1.17	1	0.0793	1.92	0.555	2.01
GGAACCAGGGCATTCGAGTTGATAGCATGGCGAT	1.3	0.74	-0.0183	0.0646	0.153	1.69	0.973	0.862	-0.134	0.0636	3.39	2.91	-0.295	0.956	1.01	2.12	0.865	0.882	0.0816	1.72
GCTATTTGTTGAAAGGGCAACCGAATGATTCTCG	0.484	0.768	0.386	0.834	0.261	1.37	0.764	1.88	0.957	1.46	0.563	0.804	0.209	0.611	1.53	0.686	0.462	1.01	1.45	1.98
CCTACTGGGCCATTCAGAGGTCAGTGATCATATG	0.991	1.94	2.35	1.78	-0.442	2.54	1.47	1.99	0.391	1.29	4.58	3.89	-0.582	-0.353	2.08	2.28	0.543	2.64	0.443	2.77
GCTTATAGATCAAGGTTAAGAAAGACTAAGCTAA	0.198	0.766	-0.148	0.438	-0.382	1.4	0.991	1.57	0.403	1.13	0.775	0.678	0.643	0.713	0.58	0.457	-0.0715	0.879	0.134	0.997
CGAACTAGGTCATTGACAGCACAGTGAATAGTAA	4.2	2.64	0.265	2.07	0.329	4.78	7.32	6.23	3.86	5.6	7.82	8.09	2.12	2.03	1.52	1.18	0.34	1.77	0.733	3.58
TAGCCTAGGTCATGGGCCACTATACCACGCGAAC	4.16	3.63	0.886	2.81	0.0878	4.15	4.04	4.19	1.48	3.31	2.09	3.43	0.102	-0.16	1.27	1.72	-0.144	2.66	-0.0929	3.8
CGTCCAAGGTCAATCCTAGGTCAGTGAAAGCATT	7.14	5.85	3.44	4.8	1.43	5.47	4.38	4.75	1.43	3.63	3.45	4.04	0.153	0.742	6.19	5.13	0.983	6.44	1.8	5.33
AGAACGAGGGCACGCCGAGTTGATAGCAGAGTAG	0.906	0.551	-0.503	0.0965	-0.66	2.36	2.1	1.92	0.0797	0.871	3.84	4.08	0.68	-0.645	0.0729	1.38	0.119	0.82	-0.438	2.57
TCATATATGTAAAGGTGAAAGTCGAACGATATGA	0.775	1.41	-0.143	1.2	-0.14	2.68	2.6	3.13	3.73	3.47	1.83	1.99	1.26	0.868	0.62	0.981	-0.319	1.78	0.741	1.96
AATAGCAGGCCAAGGGTCACTCAAGATTAGTCCG	2.6	3.25	0.455	2.65	-0.0727	4.75	8.33	7.83	6.83	8.23	2.14	4.27	0.158	-0.162	1.57	3.26	-0.222	4.09	0.758	3.54
